The campaign covered roughly 310,000 compounds. About 14,000 (4.5%) showed an effect of 50% or more. The effect is printed as a negative number. The full list was thinned out, with strong results kept by preference.
Molecular target: human ether-à-go-go-related gene (hERG) potassium channel (human, UniProt Q12809)
Assay: primary screen, population patch clamp on CHO cells stably expressing hERG; higher = less effect of the substance
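Further: peak tail current of the secondary pulse compared with the same well before compound.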

human ether-à-go-go-related gene (hERG) potassium channel, sequence (Q12809 whole entry, looked up): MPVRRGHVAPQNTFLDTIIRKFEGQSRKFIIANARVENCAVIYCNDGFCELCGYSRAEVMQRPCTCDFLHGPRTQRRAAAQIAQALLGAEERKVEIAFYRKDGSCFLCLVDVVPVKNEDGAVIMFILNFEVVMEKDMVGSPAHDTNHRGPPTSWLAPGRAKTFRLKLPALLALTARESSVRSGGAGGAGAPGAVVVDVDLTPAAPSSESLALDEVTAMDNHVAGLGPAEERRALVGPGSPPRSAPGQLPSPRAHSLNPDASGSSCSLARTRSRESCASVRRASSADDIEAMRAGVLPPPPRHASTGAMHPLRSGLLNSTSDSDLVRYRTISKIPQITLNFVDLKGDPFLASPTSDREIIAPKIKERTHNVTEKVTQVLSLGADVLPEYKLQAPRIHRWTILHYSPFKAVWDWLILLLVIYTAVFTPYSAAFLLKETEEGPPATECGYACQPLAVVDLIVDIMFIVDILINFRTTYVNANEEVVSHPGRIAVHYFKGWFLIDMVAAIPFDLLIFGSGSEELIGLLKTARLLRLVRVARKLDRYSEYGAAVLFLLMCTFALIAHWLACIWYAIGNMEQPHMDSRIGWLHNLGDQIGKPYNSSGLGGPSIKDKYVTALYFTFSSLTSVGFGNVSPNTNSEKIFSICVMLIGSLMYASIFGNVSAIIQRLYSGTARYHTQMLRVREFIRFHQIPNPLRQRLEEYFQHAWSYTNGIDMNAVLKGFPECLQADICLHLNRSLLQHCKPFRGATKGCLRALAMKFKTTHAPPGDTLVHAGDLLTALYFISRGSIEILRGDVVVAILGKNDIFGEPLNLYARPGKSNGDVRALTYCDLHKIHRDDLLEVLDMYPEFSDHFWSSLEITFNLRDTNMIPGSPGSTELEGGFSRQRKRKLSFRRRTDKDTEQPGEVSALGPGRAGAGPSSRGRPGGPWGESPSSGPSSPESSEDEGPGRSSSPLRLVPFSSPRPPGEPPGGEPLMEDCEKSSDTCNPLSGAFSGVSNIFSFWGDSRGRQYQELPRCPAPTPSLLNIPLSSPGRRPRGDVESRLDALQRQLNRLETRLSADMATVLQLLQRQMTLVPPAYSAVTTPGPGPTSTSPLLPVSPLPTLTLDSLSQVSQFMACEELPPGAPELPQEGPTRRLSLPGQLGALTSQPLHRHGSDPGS

Row | Structure (SMILES) | hERG current change (%, negative = inhibition) at 10uM [%]
1 | Cc1cccc(C(=O)NCCCN(C)CCCNC(=O)c2cccc(C)c2)c1 | -52.2
2 | O=C(Cc1ccc([N+](=O)[O-])cc1)N1CCc2ccccc2C1 | -17.7
3 | O=C(NCCc1c[nH]c2ccccc12)C1Cc2ccccc2CN1C(=O)c1ccco1 (stereo not shown) | -71.6
4 | COc1cc(C2C(C(=O)c3ccco3)=C(O)C(=O)N2CC2CCCO2)ccc1O (stereo not shown) | 2.25
5 | Cc1ccc(NC(=S)N(CCN2CCOCC2)Cc2cc3cc4c(cc3[nH]c2=O)OCCO4)cc1 | -14.3
6 | CCc1cc(=O)oc2cc(C)cc(OC(C)C(=O)NCCCn3ccnc3)c12 (stereo not shown) | -30.9
7 | COc1ccc2[nH]cc(CCCN3C(=O)c4ccccc4C3=O)c2c1 | -4.87
8 | Cc1ccccc1NC(=S)N1CCN(Cc2ccc3c(c2)OCO3)CC1 | -10.3
9 | c1coc(CNc2nc3ccccc3n2CCN2CCOCC2)c1 | -33.2
10 | c1ccc(-n2c(SCc3nc(-c4cccs4)no3)nnc2-c2ccco2)cc1 | -42.6
11 | CC(=O)C(C)Oc1ccc2c3c(c(=O)oc2c1)CCCC3 (stereo not shown) | -12.8
12 | Cc1nonc1NC(=O)CSc1nnc(-c2ccoc2C)n1-c1cccc(Cl)c1 | -77.9
13 | COc1ccc(CCN(Cc2cccs2)S(=O)(=O)c2ccc(-n3cnnn3)cc2)cc1OC | -52.5
14 | O=C(Nc1cccc(S(=O)(=O)N2CCCCC2)c1)Nc1ccc(Cl)cc1Cl | 7.77
15 | CCOC(=O)c1sc(NC(=O)CCCn2nc([N+](=O)[O-])c(Cl)c2C)c(C(=O)OCC)c1C | -3.72
16 | CC(C)=CCN1CCN(Cc2nc(C(C)C)cs2)CC1CCO (stereo not shown) | -12.9
17 | Cc1cc(CN(C)C)c(OC(=O)N(C)C)cc1C.Cl | 16.1
18 | CCCCn1c(=O)[nH]c(=O)c2c1nc(-c1ccc(OCC)cc1)n2CC | 1.27
19 | CCOC(=O)N1CCC(N2Cc3cccc(C(=O)Nc4ccc(OC)c(OC)c4)c3C2=O)CC1 | -9.58
20 | COc1ccc(COc2ccsc2C(=O)Nc2ccc(Cl)cc2)cc1 | 7.17
21 | O=C1Nc2ccc(S(=O)(=O)NCc3ccco3)c3cccc1c23 | -16.2
22 | CCCCCCCNC(=O)C1(CC2CC(c3ccccc3)=NO2)CCN(C(=O)c2ccccc2)CC1 (stereo not shown) | -70.9

Row | Structure (SMILES) | hERG current change (%, negative = inhibition) at 10uM [%]
23 | OC(COc1ccccc1)CN1CCCCCC1 (stereo not shown) | -4.43
24 | CCOC(=O)CC(C#N)c1cn(C)c2ccccc12 (stereo not shown) | -17.8
25 | [N-]=[N+]=NC[C@H](c1ccccc1)N1CCN(Cc2ccccc2)CCC1=O | -0.754
26 | Cc1cc(C)c2c(CN3CCN(Cc4ccc5c(c4)OCO5)CC3)cc(=O)oc2c1 | -75.4
27 | Cc1ccc(S(=O)(=O)N2CCN(C(=O)c3ccccc3)CC2)cc1 | -31
28 | COc1ccc(C(=O)N2CCCC2)cc1S(=O)(=O)N1CCOCC1 | -1.7
29 | O=C(c1ccccc1)N1CCN(C(=O)c2ccc(OC(F)(F)F)cc2)CC1 | -62.8
30 | Cc1ccccc1NC(=O)CN1CCC(n2nnc3ccccc32)CC1 | -38.8
31 | Cc1cc(C)cc(NC(=O)CN2CCc3ccccc3C2)c1 | -10.2
32 | CCN(CC(=O)NCc1ccc(F)cc1)C(=O)CN1CCN(c2cc(Cl)ccc2C)CC1 | -73.1
33 | O=C(Nc1ccc(Cl)cc1)c1ccc(CN2CCc3ccccc3C2)cc1 | 13.7
34 | O=C(CCc1nnc2ccc(NCc3ccccc3)nn12)NC1CCCC1 | 11.1
35 | COc1cccc(CN2CCN(Cc3nc(-c4cccs4)oc3C)CC2CCO)c1 (stereo not shown) | -57
36 | CCOc1ccc(CCNC(=O)C2CCN(c3nn4c(=O)cc(C)nc4s3)CC2)cc1OCC | -8.23
37 | CN1CCN(CCCNC(=O)c2cc3c(=O)oc4ccccc4c3s2)CC1 | -14.2
38 | O=C(CSc1nc2ccccc2s1)N1N=C(c2cccs2)CC1c1ccc(F)cc1 (stereo not shown) | 0.782
39 | CC1CC(C)CN(C(=O)CSc2nc(Cc3cccs3)nc3ccccc23)C1 (stereo not shown) | -13
40 | COc1ccc(N2CCN(C(=S)NCc3ccccc3)CC2)cc1 | 15.3
41 | COc1ccc(N2C(=O)CSCC2=O)cc1OC | 8.4
42 | O=C(c1ccc(Br)o1)N1CCC(Cc2ccccc2)CC1 | -10.5
43 | COCCOc1ccc(C(F)(F)F)cc1NC(=O)c1ccccc1 | -10.9

— publication PMC4336329 (PLoS ONE, 2015)
